The supplement of paper PMC3334620
In all, about 33,000 sequences were measured (“E-score (-0.5 to 0.5)”: median about -0.013, highest 2% from about 0.3 on). The list comes from a sample in which the highest values are over-represented; it also holds similar and randomly drawn sequences.

Each sequence was assayed against T1, Msn1 (UniProt P22148) (assay: PBM E-score (8-mer binding enrichment) (E-score (-0.5 to 0.5)); higher = stronger / more preferred TF binding). Settings: protein concentration: 200 nM; construct: GST-full length.
T1 sequence: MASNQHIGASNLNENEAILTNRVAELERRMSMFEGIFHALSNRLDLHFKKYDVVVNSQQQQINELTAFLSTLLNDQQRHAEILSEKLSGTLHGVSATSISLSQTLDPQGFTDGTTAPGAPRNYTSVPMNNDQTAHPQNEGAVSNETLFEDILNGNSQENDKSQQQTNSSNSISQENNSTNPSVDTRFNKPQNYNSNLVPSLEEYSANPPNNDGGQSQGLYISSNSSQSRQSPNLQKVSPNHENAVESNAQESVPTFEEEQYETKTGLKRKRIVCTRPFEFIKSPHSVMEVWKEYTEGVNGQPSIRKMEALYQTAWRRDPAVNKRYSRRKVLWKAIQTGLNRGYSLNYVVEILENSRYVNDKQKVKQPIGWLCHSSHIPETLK
Description: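 Universal 'all 10-mer' protein binding microarrays (Agilent AMADID 015681) probed with GST-tagged S. cerevisiae TFs (full-length or DBD) made by in vitro transcription/translation (PURExpress), about 100-200 nM. Bound TF was detected with fluorescent anti-GST. Each ungapped 8-mer (which stands for itself and its reverse complement) is scored by the PBM enrichment score (E-score), a modified Wilcoxon-Mann-Whitney statistic from -0.5 to +0.5, computed with the Universal PBM Analysis Suite. Scale: above 0.35 generally sequence-specific binding.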

**Q.** For AAAATTGG, which “PBM E-score” value is on record?
**A.** 0.00283

**Q.** For CTTCACTA, which “PBM E-score” value is on record?
**A.** -0.0698

**Q.** With ATTTGCGC as the sequence, how does the “PBM E-score” value read?
**A.** 0.104

**Q.** Which “PBM E-score” value does the source give for AATGACAC here?
**A.** 0.213

**Q.** CTTCAGGC was tested. Which “PBM E-score” value did it give?
**A.** -0.0893

**Q.** Which “PBM E-score” value does the source give for AGTCTCAA here?
**A.** -0.0719

**Q.** For ACAAACAG, which “PBM E-score” value is on record?
**A.** 0.276

**Q.** ATTATGTA was tested. Which “PBM E-score” value did it give?
**A.** 0.149

**Q.** How did the “PBM E-score” value turn out when ACTGAACA was run?
**A.** 0.0547

**Q.** With GGCGGCCA as the sequence, how does the “PBM E-score” value read?
**A.** -0.161

**Q.** For CCAGCTAG, which “PBM E-score” value is on record?
**A.** -0.16

**Q.** Which “PBM E-score” value does the source give for GCCGATTA here?
**A.** -0.0616

**Q.** CACGGACC was tested. Which “PBM E-score” value did it give?
**A.** 0.0127

**Q.** How did the “PBM E-score” value turn out when TCGTACAA was run?
**A.** 0.294

**Q.** Which “PBM E-score” value does the source give for CCAGATTC here?
**A.** -0.389

**Q.** ATTCGTCG was tested. Which “PBM E-score” value did it give?
**A.** 0.0922

**Q.** Which “PBM E-score” value does the source give for TGAGGACA here?
**A.** 0.46

**Q.** With AACAAATA as the sequence, how does the “PBM E-score” value read?
**A.** 0.211

**Q.** With ACTTGTGC as the sequence, how does the “PBM E-score” value read?
**A.** -0.14

**Q.** TGTCCCAA was tested. Which “PBM E-score” value did it give?
**A.** 0.463

**Q.** How did the “PBM E-score” value turn out when GACTCCTC was run?
**A.** -0.149

**Q.** GACCACCA was tested. Which “PBM E-score” value did it give?
**A.** -0.246

**Q.** Which “PBM E-score” value does the source give for ATCCCGAT here?
**A.** 0.125

**Q.** Which “PBM E-score” value does the source give for GGTAACTA here?
**A.** 0.18

**Q.** Which “PBM E-score” value does the source give for ATTTTGAA here?
**A.** 0.126

**Q.** With AATGTCAT as the sequence, how does the “PBM E-score” value read?
**A.** 0.46

**Q.** With TGCGGAAA as the sequence, how does the “PBM E-score” value read?
**A.** 0.0764

**Q.** TCCGGAAA was tested. Which “PBM E-score” value did it give?
**A.** 0.248

**Q.** CTCCTTCA was tested. Which “PBM E-score” value did it give?
**A.** -0.3

**Q.** How did the “PBM E-score” value turn out when AAATGTGG was run?
**A.** 0.147

**Q.** Which “PBM E-score” value does the source give for CAACCAGC here?
**A.** -0.114

**Q.** How did the “PBM E-score” value turn out when GGACACAC was run?
**A.** 0.382

**Q.** GCCATTGA was tested. Which “PBM E-score” value did it give?
**A.** 0.00063

**Q.** CGAGGACG was tested. Which “PBM E-score” value did it give?
**A.** 0.0859

**Q.** GAGTAATC was tested. Which “PBM E-score” value did it give?
**A.** -0.128

**Q.** For AGGACATG, which “PBM E-score” value is on record?
**A.** 0.484

**Q.** With GTCAGGAC as the sequence, how does the “PBM E-score” value read?
**A.** 0.316

**Q.** Which “PBM E-score” value does the source give for AAAGTCCT here?
**A.** 0.427

**Q.** With CGATGAGC as the sequence, how does the “PBM E-score” value read?
**A.** -0.17

**Q.** How did the “PBM E-score” value turn out when GACTCATC was run?
**A.** -0.0489

**Q.** ATTGGACA was tested. Which “PBM E-score” value did it give?
**A.** 0.445

**Q.** ATACATAC was tested. Which “PBM E-score” value did it give?
**A.** -0.0367

**Q.** For GCTCAACA, which “PBM E-score” value is on record?
**A.** -0.0111

**Q.** For ATGACAAG, which “PBM E-score” value is on record?
**A.** 0.298

**Q.** Which “PBM E-score” value does the source give for CTGCTCAA here?
**A.** 0.0116

**Q.** How did the “PBM E-score” value turn out when CACATTTA was run?
**A.** 0.15

**Q.** CGTCTCAA was tested. Which “PBM E-score” value did it give?
**A.** 0.00785

**Q.** For AAATTAAT, which “PBM E-score” value is on record?
**A.** 0.199

**Q.** GAAAGACA was tested. Which “PBM E-score” value did it give?
**A.** 0.227

**Q.** CTACTAGA was tested. Which “PBM E-score” value did it give?
**A.** -0.0895

**Q.** How did the “PBM E-score” value turn out when GCATCACA was run?
**A.** -0.0397

**Q.** For CAAGGACG, which “PBM E-score” value is on record?
**A.** 0.148

**Q.** Which “PBM E-score” value does the source give for CCAAAAGC here?
**A.** 0.0259

**Q.** Which “PBM E-score” value does the source give for ACAGGACA here?
**A.** 0.421

**Q.** For ATGGGACA, which “PBM E-score” value is on record?
**A.** 0.429

**Q.** For ACAAAAAA, which “PBM E-score” value is on record?
**A.** 0.225

**Q.** How did the “PBM E-score” value turn out when AAGTCACA was run?
**A.** 0.127

**Q.** Which “PBM E-score” value does the source give for ACTGTTAC here?
**A.** -0.0545

**Q.** GACACGGC was tested. Which “PBM E-score” value did it give?
**A.** 0.197

**Q.** Which “PBM E-score” value does the source give for AAGACAAA here?
**A.** 0.45

**Q.** With ACCGGACG as the sequence, how does the “PBM E-score” value read?
**A.** -0.0239

**Q.** With ATATCCTG as the sequence, how does the “PBM E-score” value read?
**A.** 0.0176

**Q.** GTGACAAA was tested. Which “PBM E-score” value did it give?
**A.** 0.423

**Q.** Which “PBM E-score” value does the source give for ATGCTACC here?
**A.** -0.126

**Q.** With ACGTGAAA as the sequence, how does the “PBM E-score” value read?
**A.** 0.119

**Q.** How did the “PBM E-score” value turn out when CGACAACC was run?
**A.** 0.0461

**Q.** Which “PBM E-score” value does the source give for CCGCTGAG here?
**A.** 0.00458

**Q.** With ACGGTTCT as the sequence, how does the “PBM E-score” value read?
**A.** -0.0415

**Q.** AGGCAAAA was tested. Which “PBM E-score” value did it give?
**A.** 0.163

**Q.** Which “PBM E-score” value does the source give for AAGACATC here?
**A.** 0.281

**Q.** Which “PBM E-score” value does the source give for AGCACATC here?
**A.** -0.0251

**Q.** AATGAGAG was tested. Which “PBM E-score” value did it give?
**A.** -0.161

**Q.** With ATTGTGTG as the sequence, how does the “PBM E-score” value read?
**A.** -0.0187

**Q.** For ATTGTCGC, which “PBM E-score” value is on record?
**A.** 0.344

**Q.** For AGACATAT, which “PBM E-score” value is on record?
**A.** 0.47

**Q.** Which “PBM E-score” value does the source give for CCCTGCTC here?
**A.** -0.172

**Q.** For ACGGACCT, which “PBM E-score” value is on record?
**A.** 0.0608

**Q.** How did the “PBM E-score” value turn out when CCGACAAC was run?
**A.** 0.167

**Q.** With AGGACTTA as the sequence, how does the “PBM E-score” value read?
**A.** 0.36

**Q.** Which “PBM E-score” value does the source give for ACATATTA here?
**A.** 0.351

**Q.** CACCCACA was tested. Which “PBM E-score” value did it give?
**A.** -0.132

**Q.** Which “PBM E-score” value does the source give for ATAAATTG here?
**A.** 0.225

**Q.** For GACATGTA, which “PBM E-score” value is on record?
**A.** 0.424

**Q.** Which “PBM E-score” value does the source give for ACGTACAA here?
**A.** 0.234

**Q.** For GTGTACCA, which “PBM E-score” value is on record?
**A.** 0.189

**Q.** How did the “PBM E-score” value turn out when ATACTAGA was run?
**A.** 0.125

**Q.** With CATCTCGA as the sequence, how does the “PBM E-score” value read?
**A.** 0.149

**Q.** ATAAAATA was tested. Which “PBM E-score” value did it give?
**A.** 0.183

**Q.** GTTGGAAA was tested. Which “PBM E-score” value did it give?
**A.** 0.165

**Q.** How did the “PBM E-score” value turn out when AAGACAGT was run?
**A.** 0.0956

**Q.** GTCGACAC was tested. Which “PBM E-score” value did it give?
**A.** 0.141

**Q.** For ATTGTCTC, which “PBM E-score” value is on record?
**A.** 0.378

**Q.** For ACTTGTAT, which “PBM E-score” value is on record?
**A.** 0.145

**Q.** With CCAGACAG as the sequence, how does the “PBM E-score” value read?
**A.** -0.094

**Q.** For AGCCTACA, which “PBM E-score” value is on record?
**A.** -0.135

**Q.** With ATATTCGG as the sequence, how does the “PBM E-score” value read?
**A.** 0.11

**Q.** How did the “PBM E-score” value turn out when GATTTGGC was run?
**A.** -0.221

**Q.** CGTGGACC was tested. Which “PBM E-score” value did it give?
**A.** -0.0578

**Q.** For GACAATCA, which “PBM E-score” value is on record?
**A.** 0.217

**Q.** Which “PBM E-score” value does the source give for GATTCCGC here?
**A.** 0.0634

**Q.** With CAGCACAG as the sequence, how does the “PBM E-score” value read?
**A.** 0.00522

**Q.** With CGTGTCTA as the sequence, how does the “PBM E-score” value read?
**A.** 0.166

**Q.** For CGCGGGCC, which “PBM E-score” value is on record?
**A.** -0.105

**Q.** How did the “PBM E-score” value turn out when CTTTTGTA was run?
**A.** 0.3

**Q.** Which “PBM E-score” value does the source give for CTATGGAC here?
**A.** 0.257

**Q.** CGGACTGA was tested. Which “PBM E-score” value did it give?
**A.** 0.0816

**Q.** How did the “PBM E-score” value turn out when GGGACATA was run?
**A.** 0.488

**Q.** With ATGTCTGG as the sequence, how does the “PBM E-score” value read?
**A.** 0.323

**Q.** Which “PBM E-score” value does the source give for CGTAGGGA here?
**A.** 0.0214

**Q.** How did the “PBM E-score” value turn out when AGACAAGG was run?
**A.** 0.162

**Q.** ATTACGCG was tested. Which “PBM E-score” value did it give?
**A.** -0.059

**Q.** With ACTATGGG as the sequence, how does the “PBM E-score” value read?
**A.** -0.169
